The list is not random: actives were taken first. Their share in the collection is about 5%.
CHT block: inhibits the human high affinity choline transporter | CHT-expressing cells, membrane potential dye, choline response; stronger effect = lower value | Q9GZV3 | AID 488975 | B-score at 10 µM | 310,000 tested, 0.86% active;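 active = B-score over 3 SD under the library average, and starting fluorescence ratio not unusually high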;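 also: choline stimulus applied at its EC90 after an EC20 pre-addition; B-score computed on integrated fluorescence ratio after choline addition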
Target sequence (Q9GZV3 whole entry, looked up): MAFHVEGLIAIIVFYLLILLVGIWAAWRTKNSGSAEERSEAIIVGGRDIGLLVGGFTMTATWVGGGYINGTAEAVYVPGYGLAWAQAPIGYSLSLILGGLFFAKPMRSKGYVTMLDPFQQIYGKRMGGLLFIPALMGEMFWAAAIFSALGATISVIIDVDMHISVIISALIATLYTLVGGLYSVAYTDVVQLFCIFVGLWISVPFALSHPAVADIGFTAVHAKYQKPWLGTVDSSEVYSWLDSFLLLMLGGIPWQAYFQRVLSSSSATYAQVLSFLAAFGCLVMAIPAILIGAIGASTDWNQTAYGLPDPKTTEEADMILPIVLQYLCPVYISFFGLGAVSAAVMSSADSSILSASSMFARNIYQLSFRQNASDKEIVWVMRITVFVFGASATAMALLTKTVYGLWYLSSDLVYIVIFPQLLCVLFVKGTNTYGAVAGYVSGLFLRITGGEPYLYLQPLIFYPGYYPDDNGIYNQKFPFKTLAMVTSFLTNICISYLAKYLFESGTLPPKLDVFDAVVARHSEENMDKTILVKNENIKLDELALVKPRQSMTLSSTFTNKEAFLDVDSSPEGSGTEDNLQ
CHT allo act: allosterically activates the human high affinity choline transporter; B-score at 10 µM; 310,000 tested, 0.49% active; Q9GZV3; CHT-expressing cells, membrane potential dye, choline EC20; stronger effect = higher value; LV-AA mutant CHT in HEK293 cells;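 active = initial fluorescence not abnormally high and integrated response B-score, plate-corrected, over 3 SD above library mean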
AI-2 QS mod: Vibrio harveyi AI-2 quorum sensing modulation; activity change, % at 7.5 µM; 300,000 tested, 0.4% active; Vibrio harveyi JMH597 AI-2 luminescence/OD600 ratio, 9 h; stronger effect = lower value; strain lacks LuxN and CqsS sensors; 0 = neutral-control median; in the data active = activity change below about -75%, passing the limit was not always enough; inconclusive = no clear call, values can overlap the other calls;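 also: luminescence divided by OD600 gain over 9 h not by final OD600 alone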
ALR H2O2 inh: human ALR oxidase inhibition via reduced H2O2. P55789. purified ALR, DTT oxidation, H2O2 HRP-luminol luminescence. inhibition, % (no concentration beside the values). AID 485317. 290,000 tested, 3.8% active;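 active = mean replicate inhibition above about 79%, with every replicate also reaching it, limit read from the data; inconclusive = only one of the two criteria met; inactive = mean below limit and not every replicate reaching it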
PREPL inh: inhibits the human prolyl oligopeptidase-like enzyme. Q4J6C6. recombinant PREPL, fluorescence polarization activity-based probe. inhibition, % at 5.96 µM. 320,000 tested, 0.68% active. AID 2751; in the data active = inhibition above about 43%;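 also: 0% = enzyme with DMSO and 100% = wells lacking enzyme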
An asterisk follows results filed as active; i = inactive; u = inconclusive; x = no result shown.

SMILES	CHT block	CHT allo act	AI-2 QS mod	ALR H2O2 inh	PREPL inh
Nc1ccc(Oc2ccc3c(c2)OCO3)cc1	i	i	11	99*	6
Cc1nn(CC(=O)Nc2ccc3c(c2)nc2n3CCN(C3CCCCC3)C2)c(=O)c2ccccc12	i	i	-15	-12	9
CCOC(=O)N1CCN(C(=O)CCCCn2c(=S)[nH]c3ccsc3c2=O)CC1	i	i	11	96*	5
CCCNC(=O)C(Cc1ccccc1)NS(=O)(=O)c1ccc2c(c1)CCC(=O)N2 (centres undefined)	i	i	-14	84*	-1
O=C(Nc1ccc2nc3n(c(=O)c2c1)CCCCC3)C(=O)N1CCN(c2ccccc2)CC1	i	i	35	33	13
O=C(Oc1ccccc1)c1cccc2cccc(C(=O)Oc3ccccc3)c12	x	x	7	x	x
Cc1cc(NC(=O)CN(C)S(=O)(=O)c2cnc[nH]2)ccc1Br	i	i	24	1	-6
CCOC(=O)CNC(=O)CN1CCCN(S(=O)(=O)c2ccc(Br)s2)CC1	i	i	x	-2	17
Oc1ccc(N=Cc2cc(Br)c(N3CCOCC3)o2)cc1	i	i	22	86*	12
CCn1c(CC(=O)Nc2ccc(F)cc2)nnc1SCC(=O)Nc1nncs1	i	i	28	-4	-2
CC(=O)c1ccc(NC(=O)CSc2nc(=O)cc(N)n2-c2ccccc2)cc1	i	i	18	99*	2
O=S(=O)(c1ccc(F)c(F)c1)N1CCC2(CC1)OCCO2	i	i	4	-6	3
c1ccc(Nc2c3c(nc4ncnn24)CCC3)cc1	i	i	-7	0	3
CCc1nnc2n1N=C(c1ccc(OC)cc1)CS2	i	i	7	9	0
CCCC(=O)Nc1ccccc1Sc1ncnc2scc(-c3ccccc3)c12	i	i	16	-1	8
Oc1c(Cl)cc(Cl)cc1CNc1ccc(Br)cn1	i	i	18	93*	12
CC(=O)c1ccc(C(=O)N2CCCC(N3CCN(c4ccc(F)cc4)CC3)C2)s1 (centres undefined)	i	i	35	x	-8
CC(=O)Nc1ccc(SC[C@H](CC(C)C)N2CCN(CC(C)C)CCC2=O)cc1	i	i	17	98*	11
NC(=O)c1ccsc1NC(=O)COC(=O)c1cccnc1Cl	x	x	x	94*	0
Nc1nc2ccc(Oc3ccccc3)cc2s1	x	x	-81*	x	x
O=C(CCCn1c(=O)oc2ccccc21)N1CCN(c2ccc(F)cc2)CC1	i	i	25	40	-94
CC1CN(c2nc(-c3ccc(Br)cc3)nnc2-c2ccccc2)CC(C)N1 (centres undefined)	i	i	18	97*	4
CCC(=O)N(Cc1cc(=O)[nH]c2ccccc12)c1ccc(OC)cc1	i	i	7	14	-13
Cn1c(CCNC(=O)c2ccc(Cl)cc2)n[nH]c1=S	i	i	18	96*	-5
CC(C)Oc1ccc(N2CC(C(=O)NC3=NCCS3)CC2=O)cc1 (centres undefined)	i	i	14	-3	-3
SMILES	CHT block	CHT allo act	AI-2 QS mod	ALR H2O2 inh	PREPL inh
O=C(NNS(=O)(=O)c1cc(Cl)cc(Cl)c1)c1sccc1-n1cccc1	i	i	-3	88*	13
CSC(=NC#N)N1CCN(c2cccc(Cl)c2)CC1	i	i	13	94*	-9
CSc1ccc(C(=O)NCC(c2ccco2)N(C)C)cc1[N+](=O)[O-] (centres undefined)	i	i	13	12	12
Cc1csc(/C(=N/OC(=O)c2ccco2)C(N)=O)n1	i	i	13	97*	7
Cc1sc2ccc3sccc3c2[n+]1C	i	12*	15	41	-2
O=C(O)c1cc([N+](=O)[O-])c(Sc2nc3ccccc3[nH]2)c([N+](=O)[O-])c1	i	i	9	85*	-4
O=C(N1CCCCC1)N1CCN(c2ccc(Cl)cc2)CC1	i	i	-1	98*	37
Cc1ccccc1NS(=O)(=O)c1cccc(C(=O)Nc2cccc(C(=O)O)c2)c1	i	i	2	3	4
CCOC(=O)CSc1nc(N2CCOCC2)c2c(c1C#N)CC(C)(C)N(C)C2	i	i	9	100*	21
CCc1ccc(NC(=S)N(CCN(C)C)C(C)c2ccncc2)cc1 (centres undefined)	i	i	0	-9	7
CCN(CC)c1ccc(/C=N/Nc2nc(C)cc(C)n2)cc1	i	i	-2	98*	2
Nc1ncnc2c1ncn2[C@@H]1O[C@H](CNCc2c(OCc3ccccc3F)ccc3ccccc23)[C@@H](O)[C@H]1O	x	x	x	x	-26
Cc1csc(SCC(=O)Nc2sccc2C(N)=O)n1	i	i	-1	95*	18
COc1cc(C=O)ccc1OCCOc1ccccc1[N+](=O)[O-]	i	i	22	-4	-5
COC(=O)c1ccc(NC(=O)CSc2nc(=O)cc(N)n2-c2ccccc2)cc1	i	i	2	99*	2
Cn1c(-c2ccc(N)cc2)nc2ccccc21	i	i	x	37	5
COc1ccc(-n2ccnc(SCC(=O)NC3CCCCC3)c2=O)cc1	i	i	1	98*	14
COc1ccc(OC)c(S(=O)(=O)NCCCN2CCOCC2)c1	x	x	x	-5	23
CCOC(=O)c1ccc(CC(=O)c2oc3cc(O)ccc3c2C)o1	i	i	14	90*	7
c1ccc2c(c1)nnn2CNc1nccs1	i	i	3	99*	4
CCC(Sc1nccn1C)C(=O)Nc1ccc(Cl)cn1 (centres undefined)	i	i	19	2	-12
CC(C)c1nc(SCC(=O)Nc2ccc(N3CCOCC3)cc2)c2ccccc2n1	i	i	16	99*	-6
COCCN(C(=O)CSc1nnc(-c2ccc(C)cc2)n1N)c1c(N)n(Cc2ccccc2)c(=O)[nH]c1=O	i	i	31	-6	9
CCOc1ccc(N/C(SC)=C(/C#N)C(N)=O)cc1	i	i	14	1	9
Cn1c(=O)c2cc(S(=O)(=O)NCCC(=O)NCCc3ccc(Cl)cc3)ccc2n(C)c1=O	i	i	26	98*	3
O=C(CO/N=C/c1c(Cl)cccc1Cl)NNC(=O)c1ccc(Cl)cc1	i	i	11	1	-19
Cc1ccc(-c2[nH]c(-c3ccc(C(=O)O)cc3)nc2-c2ccccc2)cc1	i	i	66	99*	3
COC(=O)NCC(c1cccnc1)N1CCN(c2ccccc2)CC1 (centres undefined)	i	i	42	89*	-5
